Source: PubChem BioAssay
Activity calls are given as the source filed them.

What was measured:
[1] = system: Wnt5a (protein binding on small-molecule microarray); assay: Wnt5a binders on small-molecule microarray, primary screen, biophysical, 635/667 nm fluorescence (AID 1142); conditions: 635 nm fluorescence, higher = more signal;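 also: fluorescence read at 667 nm with signal to noise per printed feature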
[2] = cell viability in Huh7 cells, primary screen, cytotoxicity control for HCV replication inhibitor project, CellTiter-Glo luminescence, basal, 48 h (AID 1143); conditions: Huh7 HCV replicon, higher = more signal, called active from +8 up or from −8 down;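 also: Huh7 hepatoma cells carrying a hepatitis C replication reporter with no stimulus; test concentration not given here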
[3] = CREB reporter modulators without forskolin, primary screen, cell-based, PC12, CRE-LacZ reporter, unstimulated (AID 1145); conditions: no forskolin, luminescence, 4.5 h, higher = more signal, called active from +8 up or from −8 down
[4] = CREB reporter modulators under forskolin, primary screen, cell-based, PC12, CRE-LacZ reporter, forskolin-stimulated (AID 1146); conditions: luminescence, 4.5 h, higher = more signal, called active from +8 up or from −8 down;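 also: PC12 cells with 6xCRE LacZ reporter stimulated by forskolin 10 µM; beta-galactosidase reporter signal reflecting CREB driven transcription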
[5] = molecular target: Streptavidin (Streptomyces avidinii) (UniProt P22629); assay: streptavidin binders on small-molecule microarray, primary screen, artefact control for SMM compound annotation, biophysical, 635/667 nm fluorescence (AID 1147); conditions: streptavidin binding, higher = more signal;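 also: signal reflects streptavidin binding to arrayed compounds as a control protein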
[6] = small-molecule binders of probe aInhba, primary screen, biochemical, small-molecule microarray, 635/667 nm fluorescence (AID 1148); conditions: higher = more signal;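 also: score merges 667nm spot fluorescence with signal-to-noise for antibody binding to printed compounds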
[7] = molecular target: Torsin-1A (Homo sapiens) (UniProt O14656); assay: torsin A binders from cell lysate, primary screen, small-molecule microarray, wild-type, 635/667 nm (AID 1149); conditions: COS7 hTOR1A-WT lysate, 635 nm fluorescence, higher = more signal
[8] = molecular target: Torsin-1A (Homo sapiens) (UniProt O14656); assay: small-molecule binders of mutant TOR1A in lysate, primary screen, cell lysate, small-molecule microarray, COS7 lysate, 635/667 nm fluorescence (AID 1150); conditions: COS7 hTOR1A mutant lysate, 635 nm fluorescence, higher = more signal;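 also: score pools 667 nm emission and signal to noise measuring lysate protein binding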
[9] = system: Sonic hedgehog protein (Shh); assay: small-molecule binders of Shh protein, primary screen, biochemical, small-molecule microarray, 635/667 nm fluorescence (AID 1151); conditions: small-molecule microarray binding, 635 nm fluorescence; higher = more signal;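 also: Shh protein binding to compounds spotted on small-molecule microarray slides; score combines spot fluorescence intensity with signal-to-noise across triplicate slides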

Streptavidin (Streptomyces avidinii), sequence (P22629 whole entry, looked up): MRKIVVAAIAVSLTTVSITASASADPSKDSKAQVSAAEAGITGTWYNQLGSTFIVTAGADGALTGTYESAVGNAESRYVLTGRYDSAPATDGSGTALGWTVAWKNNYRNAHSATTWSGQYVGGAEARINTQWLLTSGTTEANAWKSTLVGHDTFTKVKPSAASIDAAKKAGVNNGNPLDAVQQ
Torsin-1A (Homo sapiens), sequence (O14656 whole entry, looked up): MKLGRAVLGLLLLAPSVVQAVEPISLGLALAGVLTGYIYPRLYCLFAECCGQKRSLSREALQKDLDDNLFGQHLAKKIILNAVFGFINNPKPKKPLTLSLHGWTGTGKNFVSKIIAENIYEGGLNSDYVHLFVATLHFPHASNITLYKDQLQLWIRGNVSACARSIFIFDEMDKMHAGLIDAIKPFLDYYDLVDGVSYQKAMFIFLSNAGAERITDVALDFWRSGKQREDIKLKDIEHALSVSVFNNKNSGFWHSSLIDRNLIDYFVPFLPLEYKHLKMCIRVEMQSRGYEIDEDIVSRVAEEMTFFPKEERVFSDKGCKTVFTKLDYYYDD

Structure (SMILES)	composite z-score [1]	z-score [2]	z-score [3]	z-score [4]	composite z-score [5]	composite z-score [6]	composite z-score [7]	composite z-score [8]	composite z-score [9]
CCN1C(C)=C(C(=O)OC)[C@@H](c2ccccc2)N2C(=O)[C@@]3(C(=O)OC)O[C@@]12[C@@H]1C(=O)CCC[C@@H]13	0.365	-0.419 (inactive)	0.462 (inactive)	-0.51 (inactive)	-0.213	0.115	0.385	0.353	2.02
CO[C@@H]1COC(=O)[C@H](C)NC(=O)CC=C[C@@H](C)[C@H](OC)COC(=O)[C@H](C)NC(=O)CC=C[C@H]1C	0.151	-0.164 (inactive)	-0.205 (inactive)	-0.759 (inactive)	1.17	0.0659	0.678	-0.0045	0.622
Cc1ccc(S[C@]2(C(=O)NCCN3CCOCC3)CC(=O)N(C3Cc4ccccc4C3)[C@@H]2c2ccc(CO)cc2I)cc1	-0.149	-2.98 (inactive)	0.531 (inactive)	0.174 (inactive)	-0.658	0.0756	-0.434	-0.131	-0.678
COCCOC(=O)N1C(=O)[C@@]2(c3cc(C#CCC(C(=O)OC)C(=O)OC)ccc31)[C@H](C(=O)N1CCN(c3ncccn3)CC1)[C@H]1C(=O)O[C@H](c3ccccc3)[C@H](c3ccccc3)N1[C@@H]2c1ccc(O)cc1	0.117	-3.81 (inactive)	-0.671 (inactive)	-0.784 (inactive)	0.043	0.0386	0.143	0.731	1.38
C=CC[C@@]12N=C(c3ccc(OCCCO)cc3)O[C@@H]1c1ccccc1CN(Cc1ccccc1)C2=O	0.509	-4.89 (inactive)	2.16 (inactive)	-2.5 (inactive)	-0.0929	0.174	0.376	0.294	1.91
C[C@]1(C(=O)NCc2ccccc2)c2ccccc2C(=O)N(Cc2cc(C(F)(F)F)cc(C(F)(F)F)c2)[C@H]1c1ccc(CO)cc1	0.944	-5.26 (inactive)	-0.735 (inactive)	-1.41 (inactive)	0.157	0.447	0.462	0.334	1.51
C=CCN(C(=O)C1N(c2ccc(CCO)cc2)C(=O)C2C(C(=O)O)C3C=CC21O3)C(C)(C)C (configuration not stated)	-0.505	-1.93 (inactive)	-0.623 (inactive)	-0.819 (inactive)	-2.01	-0.227	-3.07	-1.77	-1.34
CC(C)(C)OC(=O)CC[C@@]1(C(=O)NCc2ccccc2)N=C(c2ccc(OCCCO)cc2)O[C@@H]1c1ccccc1	0.337	-4.58 (inactive)	0.573 (inactive)	-2.42 (inactive)	1.41	0.346	0.461	1.04	-0.282
C=C[C@H](OC)[C@@H](OC(=O)Nc1ccc(SC)cc1)c1ccc(OC)c(O)c1	-0.29	-0.0203 (inactive)	-0.113 (inactive)	-1.26 (inactive)	-1.28	-0.128	-0.678	0.157	0.417
C=CCNC(=O)[C@H]1[C@@H]2C(=O)O[C@@H](c3ccccc3)[C@@H](c3ccccc3)N2[C@@H](c2ccccc2OCCO)[C@]12C(=O)N(C(=O)OCCOC)c1ccc(C#CCC(C(=O)OC)C(=O)OC)cc12	0.302	-3.84 (inactive)	0.775 (inactive)	0.105 (inactive)	-0.204	0.225	0.825	0.946	1.81
C[C@@H]1CC[C@H]2C(=O)N3[C@@H](CC[C@@H](C)[C@@H]3c3cccc(N4CCOCC4)c3)C(=O)N2[C@H]1c1cccc(Br)c1	0.205	-0.167 (inactive)	4.71 (inactive)	-0.902 (inactive)	0.63	0.0561	0.472	0.418	0.994
CO[C@@H]1COC(=O)CC=C[C@H](C)COC(=O)[C@H](Cc2ccccc2)NC(=O)CC=C[C@H]1C	-0.108	-0.87 (inactive)	-0.202 (inactive)	-1.63 (inactive)	-0.457	-0.438	1.46	0.793	1.73
C[N+](C)(C)CCCC[C@@H]1NC(=O)[C@H]2C[C@@H](C(=O)NCc3ccc(F)cc3)[C@@H](c3cccc(OCCO)c3)N2C1=O	0.141	-0.533 (inactive)	1.23 (inactive)	-0.396 (inactive)	-0.326	-0.0963	0.55	1.07	1.4
CCOC(=O)C[C@H]1[C@H](OC(=O)Cc2ccc3c(c2)OCO3)[C@@H](NC(=O)CC(C)C)c2cc(OCCCO)ccc2N1C(=O)c1ccccc1	0.416	-0.957 (inactive)	0.162 (inactive)	-1.48 (inactive)	-0.195	0.126	-0.155	0.287	0.526
C=CCNC(=O)[C@H]1[C@@H]2C(=O)O[C@@H](c3ccccc3)[C@@H](c3ccccc3)N2[C@@H](c2ccccc2OCCO)[C@]12C(=O)N(C(=O)OCCOC)c1ccc(C#CCNC(N)=O)cc12	-0.0103	-1.76 (inactive)	-0.471 (inactive)	0.948 (inactive)	0.98	0.026	0.661	0.296	0.633
CO[C@H]1COC(=O)[C@H](C)COC(=O)[C@H](Cc2ccccc2)NC(=O)CC=C[C@H]1C	0.265	-0.441 (inactive)	0.707 (inactive)	-0.872 (inactive)	-0.0705	0.286	0.715	-0.121	1.61
Cc1ccc(N2C(=O)c3ccccc3[C@](C)(C(=O)O)[C@@H]2c2ccc(CO)cc2)nc1	-0.56	-0.718 (inactive)	-0.852 (inactive)	-0.942 (inactive)	-0.519	-0.267	1.11	-0.144	-0.751
CCC(=O)[C@]12O[C@@]3([C@@H]4C(=O)OCC[C@@H]41)N(CC)C(C)=C(C(=O)OC)[C@@H](c1ccccc1)N3C2=O	-0.0488	-3.62 (inactive)	-0.0708 (inactive)	-1.58 (inactive)	-0.194	-0.283	-0.0028	-0.063	1.92
COc1cccc([C@@H]2[C@@H](C)CC[C@H]3C(=O)N(C)[C@@H](C(C)C)C(=O)N23)c1	0.0537	-0.205 (inactive)	2.9 (inactive)	-0.762 (inactive)	0.398	-0.0523	0.798	0.101	0.39
C[C@@H]1CC[C@H]2C(=O)N3CCC[C@H]3C(=O)N2[C@H]1c1ccc(Br)cc1	0.12	-0.184 (inactive)	1.1 (inactive)	-0.0739 (inactive)	1.98	-0.0986	0.529	0.492	-0.0312
O=C1c2ccccc2[C@](Cc2ccccc2I)(C(=O)NCc2ccccc2)[C@H](c2ccc(CO)cc2)N1Cc1ccccc1C(F)(F)F	-0.246	-2.5 (inactive)	0.0909 (inactive)	-0.487 (inactive)	-0.409	-0.0313	-0.635	-0.162	-0.197
CO[C@H]1COC(=O)[C@H](Cc2ccccc2)NC(=O)CC=C[C@@H](C)[C@H](OC)COC(=O)CC=C[C@@H]1C	0.175	-1.21 (inactive)	-0.567 (inactive)	-1.15 (inactive)	-0.129	-0.0954	0.109	0.189	0.549
O=C(CS)NCCCCCNC(=O)[C@H]1C[C@H]2C(=O)N[C@@H](Cc3ccccc3)C(=O)N2[C@H]1c1ccc(O)cc1	0.252	-0.164 (inactive)	-0.809 (inactive)	-0.819 (inactive)	0.0842	0.0018	1.04	0.746	2.09
C=CCC1=C[C@H]2[C@H]([C@@H]3C=C[C@]2(CC=C)C(=O)[C@]32CO2)[C@@]2(CO2)C1=O	0.123	-3.26 (inactive)	2.21 (inactive)	1.62 (inactive)	0.843	-0.0021	0.919	-0.0031	2.11
CCOC(=O)[C@H]1C/C=C/C[C@H](C(=O)OCC)C(=O)O[C@H]2[C@@H](OC)O[C@H](CO)[C@@H](OC(=O)Nc3ccc(Br)cc3)[C@@H]2OC1=O	0.172	-6.64 (inactive)	-0.614 (inactive)	-1.23 (inactive)	0.521	-0.121	0.164	-0.2	0.69
C=CCC(OC(C)=O)[C@@H]1[C@@H](N(Cc2cc3ccccc3o2)C(=O)Cc2ccc(F)cc2)c2cc(OCCCO)ccc2N1C(=O)c1ccc(-c2ccccc2)cc1 (some centres not stated)	-0.125	0.15 (inactive)	0.787 (inactive)	-0.775 (inactive)	-0.117	-0.0313	-0.583	-0.159	0.0351
COCC(=C=CC[C@H](O)c1ccc(OCCO)cc1)C[C@H](O)c1ccccn1	-0.0253	-0.23 (inactive)	3.18 (inactive)	-1.44 (inactive)	-0.65	-0.018	-0.353	0.904	1.05
CO[C@H]1COC(=O)CC=C[C@H](C)[C@@H](OC)COC(=O)CC=C[C@@H]1C	0.27	-0.909 (inactive)	0.786 (inactive)	-0.0885 (inactive)	-0.538	-0.227	2.03	0.621	1.32
